# The OligoGym collection
# How the values were obtained:
# Assay in all cases: pooled miR-30 sensor sort-seq; sequence = guide strand
# Settings in all cases: shRNA
# [1] = biological target: CUZD1
# [2] = biological target: CTSH
# [3] = biological target: CXCL1
# Also: reference of the scale not given here.
sequence,measurement,setting,value
TATATGAAGAAATGTCTCGTTT,sensor-assay potency score (higher = more potent),[1],-0.417
TCTATACATCATGAAGTCCTGA,sensor-assay potency score (higher = more potent),[2],0.44
TGATTTTCTTAACTATGGGGGA,sensor-assay potency score (higher = more potent),[3],-0.639
TACTGTAGGTCTTACGGTGCTT,sensor-assay potency score (higher = more potent),[2],-0.0767
TTACACTGCAGATACACAGAGC,sensor-assay potency score (higher = more potent),[1],-0.444
TGAGGCAAGCTTTCCGCCCATT,sensor-assay potency score (higher = more potent),[3],-1.55
